Inhibition data for 62 molecules are collected here from PubChem BioAssay AID1533 (PCMD, 2009).

SMILES strings stand for the structures. The whole screen tested about 160,000 compounds, of which about 45 (0.03%) were called active. Cut-off read from the data, not from the text of the source: active = inhibition mostly above about 34% (no sharp cut-off); inconclusive = no clear call, values can overlap the other calls; inactive = mostly below about 22%. For the sample, actives were picked, then their nearest neighbours and some compounds at random.

The term inhibition denotes the drop in the measured response relative to a control, in per cent.

In this test the target is dTDP-4-dehydrorhamnose reductase (Mycobacterium tuberculosis (strain ATCC 25618 / H37Rv)) + dTDP-4-dehydrorhamnose 3,5-epimerase (Mycobacterium tuberculosis (strain ATCC 25618 / H37Rv)) (UniProt P9WH09+P9WH11). Nature of the test: M. tuberculosis RmlC/RmlD coupled enzyme inhibitors, primary screen, biochemical, compound mixtures, 384-well, from 1536-well plates (AID 1533). The note with it: RmlC+RmlD coupled enzyme assay, percent inhibition, primary screen in compound mixtures, stronger effect = higher value.
Sequence of dTDP-4-dehydrorhamnose reductase (Mycobacterium tuberculosis (strain ATCC 25618 / H37Rv)) + dTDP-4-dehydrorhamnose 3,5-epimerase (Mycobacterium tuberculosis (strain ATCC 25618 / H37Rv)) (P9WH09 whole entry, looked up): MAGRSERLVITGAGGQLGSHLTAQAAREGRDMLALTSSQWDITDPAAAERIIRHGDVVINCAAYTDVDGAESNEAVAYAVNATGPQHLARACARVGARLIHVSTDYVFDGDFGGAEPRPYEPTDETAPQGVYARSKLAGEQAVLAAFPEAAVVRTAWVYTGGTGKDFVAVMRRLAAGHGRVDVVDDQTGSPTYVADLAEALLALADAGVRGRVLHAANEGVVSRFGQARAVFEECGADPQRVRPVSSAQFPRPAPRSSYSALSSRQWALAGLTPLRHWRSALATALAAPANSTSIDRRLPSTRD
Sequence of dTDP-4-dehydrorhamnose reductase (Mycobacterium tuberculosis (strain ATCC 25618 / H37Rv)) + dTDP-4-dehydrorhamnose 3,5-epimerase (Mycobacterium tuberculosis (strain ATCC 25618 / H37Rv)) (P9WH11 whole entry, looked up): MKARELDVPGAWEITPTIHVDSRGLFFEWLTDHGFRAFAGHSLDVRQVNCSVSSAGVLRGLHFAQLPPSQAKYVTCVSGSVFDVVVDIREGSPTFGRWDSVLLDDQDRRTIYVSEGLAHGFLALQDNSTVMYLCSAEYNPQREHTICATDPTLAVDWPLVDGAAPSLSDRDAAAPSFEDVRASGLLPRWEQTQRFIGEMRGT

Turning to `c1csc(-c2nnc(COc3ncnc4sccc34)o2)c1`, where the note is “at 3.6 µM”, the inhibition is -7.72% (inactive). For the molecule `O=C1[C@@H]2C(c3cccnc3)=NO[C@@H]2C(=O)N1c1ccc(Cl)cc1Cl`, the inhibition (at 3.6 µM) is 13.9% (inactive). On to `CC(C)OCCCNC(=O)c1ccc(C2SCC(=O)N2Cc2ccco2)cc1` (stereo not drawn), for which the inhibition (at 3.6 µM) was 1.23% (inactive). In the case of `Cc1nc2ccccn2c1C(=O)NN=C1CCN(C)CC1`, under “at 3.6 µM”, the inhibition was -1.88% (inactive). With `Cc1nc2ccc(NC(=S)N3CCC(C)CC3)cc2nc1C`, the inhibition (at 3.6 µM) was 12.1% (inactive). Still for that read-out and setting: then `O=C1C2C3C=CC(C3)C2C(=O)N1c1ccc(S(=O)(=O)Nc2nccs2)cc1` (stereo not drawn), with -2.55% (inactive); and `Cn1cc(S(=O)(=O)NC(c2ccccc2)c2ccccc2)c(=O)n(C)c1=O`, with -1% (inactive); and `O=C(O)CCc1nc2cc(Cl)ccc2n(Cc2ccccc2)c1=O`, with -4.14% (inactive). Same read-out and setting: under `C/C(=C\c1ccco1)CN1CCC(N2CCC(C(=O)N3CCOCC3)CC2)CC1` stands 3.12% (inactive); under `O=C(c1ccc(=O)oc1)N1CCC(C(O)(c2ccccc2)c2ccccc2)CC1`, 7.4% (inactive). Consider `C=CCNC(=S)N1CCc2[nH]c3ccccc3c2C1`, for which, where the note is “at 3.6 µM”, the inhibition was -7.26% (inactive). `Cn1nccc1NC(=O)Nc1ccc(OC(F)(F)F)cc1`: the inhibition (at 3.6 µM) is -2.41% (inactive). Same read-out and setting: then `CCN(CC)S(=O)(=O)c1ccc(NC(=O)c2cccnc2Cl)c(NC(=O)c2cccnc2Cl)c1`, with 9.89% (inactive). `O=[N+]([O-])C(=c1ccc2c(c1)N1C3=C(CCCC3)CC3CCCCC31N=2)[N+](=O)[O-]` (stereo not drawn): under “at 3.6 µM”, the inhibition is -9.85% (inactive). Take `COc1ccc(CCNC(=O)C(=O)Nc2ccc3nc4n(c(=O)c3c2)CCCCC4)cc1OC`: the inhibition (at 3.6 µM) is -7.43% (inactive).

`CN(C)c1ccc(NC(=O)CSc2n[nH]c(-c3ccco3)n2)cc1`: where the note is “at 3.6 µM”, the inhibition was -3.13% (inactive). On the same count and under the same terms, under `O=C(NC1C2CC3CC(C2)CC1C3)c1ccc(N2CCNCC2)c([N+](=O)[O-])c1` (stereo not drawn) stands -17.8% (inactive). As for `COc1ccc(NS(=O)(=O)c2ccc(N3CCOCC3)c(NC(=O)c3ccccc3Br)c2)cc1`, the inhibition (at 3.6 µM) was -4.87% (inactive).

`CCOC(=O)CNC(=O)CSc1ccc2nnc(-c3cccnc3)n2n1`: the inhibition (at 3.6 µM) is -13.1% (inactive). `CCN(CC)c1ccc(NC(=O)C2CCC(CNc3c(N4CCCC4)c(=O)c3=O)CC2)c(C)c1` (stereo not drawn): the inhibition (at 3.6 µM) is 6.36% (inactive). As for `COc1ccc(C2=NN(C(=O)CCC(=O)O)C(c3cccs3)C2)cc1OC` (stereo not drawn), the inhibition (at 3.6 µM) is -7.36% (inactive).

Take `CCC(C)NC(=O)C1c2ccccc2Oc2ccccc21` (stereo not drawn): under “at 3.6 µM”, the inhibition was 10.6% (inactive). Same read-out and setting: then `COc1cc(CN2CCNC(=O)C2CC(=O)NCCc2ncccc2C)cc(OC)c1` (stereo not drawn), with -11.4% (inactive); and `O=[N+]([O-])/C(N=Nc1ccccc1)=N\Nc1ccccc1`, with -9.57% (inactive); and `CC(NC(=S)Nc1ccccc1)C(c1cccs1)N1CCOCC1` (stereo not drawn), with 3.55% (inactive). On the same count and under the same terms, then `N/C(=N\OC(=O)CCCC(=O)O)c1ncc(C(F)(F)F)cc1Cl`, with 2.53% (inactive); and `CCN(CC)CCn1cnc2c1c(=O)n(CCOC(=O)c1cc(OC)c(OC)c(OC)c1)c(=O)n2C`, with 3.47% (inactive); and `CC(C)N(C(=O)CSc1nc(COc2ccccc2)nc2ccccc12)C(C)C`, with -5.31% (inactive). Same read-out and setting: then `CCc1cccc(NC(=O)CCNS(=O)(=O)c2cccc3nonc23)c1`, with -2.17% (inactive); and `O=S(=O)(c1ccccc1)N1CN(Cc2ccc(F)cc2)c2nc3ccccc3nc21`, with -11.9% (inactive); and `CCOc1ccc(CCN2C(=O)c3cccnc3C2=O)cc1OCC`, with 3.14% (inactive).

For the molecule `CCOC(=O)C1CCN(C(=O)Nc2cccc(OC)c2)CC1`, the inhibition (at 3.6 µM) was 1.02% (inactive).

Consider `COc1ccc(C(C(=O)NC(C)(C)C)N(C(=O)Cn2nnc3ccccc32)c2ccc(C(C)=O)cc2)cc1O` (stereo not drawn), for which the inhibition (at 3.6 µM) is 11.7% (inactive). Same read-out and setting: then `C/C(=N/NC(=O)CC(=O)N/N=C(\C)c1ccc([N+](=O)[O-])cc1)c1ccc([N+](=O)[O-])cc1`, with 11.2% (inactive).

On to `OCC(O)CN(c1ccccc1)c1ccccc1` (stereo not drawn), for which the inhibition (at 3.6 µM) was 15.9% (inactive).

Regarding `C=CCN(CC=C)C(=O)COC(=O)c1n[nH]c2ccccc12`, the inhibition (at 3.6 µM) was 5.16% (inactive).

In the case of `O=C(NCc1ccc(F)cc1)C1CCC(CNc2c(N3CCOCC3)c(=O)c2=O)CC1` (stereo not drawn), the inhibition (at 3.6 µM) was 43.3% (inactive) and the inhibition (measured here: mean retest inhibition, at 5.5 µM) was -8.27%. Turning to `CC1Cc2ccccc2N1C1=CC(=O)CC(C)(C)C1` (stereo not drawn), the inhibition (at 3.6 µM) is 10.6% (inactive). Same read-out and setting: under `O=C(COC(=O)/C=C/c1ccc2c(c1)OCO2)NC1CCS(=O)(=O)C1` (stereo not drawn) stands -0.46% (inactive); under `O=C(O)C(NS(=O)(=O)c1cccc2nsnc12)c1ccccc1` (stereo not drawn), -10.9% (inactive). The same measure, in the same setting: under `O=C(O)CCCCCCCCCC[n+]1ccccc1` stands 9.14% (inactive). The same measure, in the same setting: under `CC(=O)N1N=C(c2ccncc2)OC1(Cc1ccccc1)Cc1ccccc1` stands 9.53% (inactive); under `COC(=O)c1ccccc1N=Nc1c(C)[nH][nH]c1=O`, -10.6% (inactive). As to `Cn1nc(C(F)(F)F)c(-c2ccc(F)cc2)c1NC(=O)CSCC(=O)O`, the inhibition (at 3.6 µM) was 10% (inactive). Still for that read-out and setting: then `CCOC(=O)CNc1nc(Cl)nc(Nc2ccccc2)n1`, with 0.72% (inactive); and `Cc1c(C)c(C)c2[nH]c(=S)[nH]c2c1C`, with 4.61% (inactive); and `COc1ccc(Nc2cc(=O)n(-c3ccccc3)c3c2c(=O)n(C)c(=O)n3C)cc1`, with 13.6% (inactive). For `Cc1nnc2n1N=C(c1ccc3c(c1)NC(=O)CO3)CS2`, the inhibition (at 3.6 µM) was -5.45% (inactive). Consider `O=C1C2C3C=CC(C3)C2C(=O)N1c1ccc(-c2nc3ccccc3c(=O)o2)cc1` (stereo not drawn), for which the inhibition (at 3.6 µM) is 1.56% (inactive). Same read-out and setting: under `Cc1ccc(OCC(=O)Nc2nnc(-c3ccco3)s2)cc1` stands -5.61% (inactive); under `C=CCc1cccc2cc(C(=O)NC3CCCC3)c(=O)oc12`, 3.42% (inactive). Same read-out and setting: under `Cc1ccc(S(=O)(=O)N(C)CC(=O)OCC(=O)Nc2ccccc2)cc1` stands 13.5% (inactive); under `CNC(=O)C(NC(=O)c1ccccc1)=C(C)C`, 3.15% (inactive); under `Fc1cccc2ncnc(OCc3ccccc3)c12`, 3.36% (inactive). Still for that read-out and setting: under `CN1CCc2nc(SC(C(=O)O)c3ccccc3)c(C#N)c(-c3cccs3)c2C1` (stereo not drawn) stands -14.8% (inactive); under `CCOc1ccc2nc(NCCNC(=O)C(C)(C)C)c(C)cc2c1`, -1% (inactive); under `Cc1cc(N2CCN(c3ccc(F)cc3)CC2)n2ncnc2n1`, 15.1% (inactive). As for `O=C(Nc1nnc(COc2ccccc2)s1)Nc1ccccc1F`, where the note is “at 3.6 µM”, the inhibition is 3.12% (inactive).

As to `COC(=O)c1ccc(COc2ccc(/C=N/NC(=O)C(=O)Nc3ccc(OC)cc3)cc2OC)o1`, where the note is “at 3.6 µM”, the inhibition is -13.4% (inactive). Same read-out and setting: under `Cc1nc2cccnc2nc1C` stands -6.92% (inactive); under `O=C(NCc1ccncc1)NC12CC3CC(CC(C3)C1)C2`, 4.57% (inactive).

For the molecule `CC(C)(C)NC(=O)/C(=C/c1cccnc1)NC(=O)c1ccco1`, where the note is “at 3.6 µM”, the inhibition is -0.65% (inactive).
